# Assay outcomes from PubChem.
# D1 antag: antagonists of human D1 dopamine receptor; AID 504652; HEK293 TREx D1 cells, calcium flux, dopamine EC80; hits give low values; hit rate 3.2% among 360,000; P21728; activity change, negative = inhibition, % at 10 µM; in the data active = activity change below about -30%; note: % is set by controls: 0 for no effect and ±100 for the full control effect
#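 Inducible Hek293 Trex D1 cells (tetracycline, overnight, 30 C). Calcium dye 30–90 min RT. Antagonist mode: EC80 dopamine added after 180 s compound read.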
# DRD3 antagonist: blocks the human D3 dopamine receptor; hit rate 2.5% among 360,000; P35462; max response, negative = inhibition, %; D3R cells, DiscoveRx beta-arrestin luminescence, antagonist mode; hits give low values; AID 652054; in the data active = max response below about -50%; inconclusive = no clear call, values can overlap the other calls; note: % is set by controls: 0 for no effect and ±100 for the full control effect
# Target sequence (P35462 whole entry, looked up): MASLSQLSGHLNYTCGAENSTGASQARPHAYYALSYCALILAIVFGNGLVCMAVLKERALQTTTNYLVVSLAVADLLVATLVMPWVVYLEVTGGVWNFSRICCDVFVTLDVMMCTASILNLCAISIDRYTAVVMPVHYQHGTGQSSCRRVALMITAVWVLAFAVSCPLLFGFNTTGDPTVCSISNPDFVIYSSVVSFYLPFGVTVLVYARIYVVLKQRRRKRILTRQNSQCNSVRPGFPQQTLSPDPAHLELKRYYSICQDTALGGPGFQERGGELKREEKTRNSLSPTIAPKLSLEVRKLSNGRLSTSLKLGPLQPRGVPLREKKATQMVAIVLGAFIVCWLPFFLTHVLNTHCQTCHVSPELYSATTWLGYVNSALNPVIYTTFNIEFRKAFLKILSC
#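 Cells expressing the human receptor were seeded at 1500 cells/well, incubated overnight at 37 degrees C in 5% CO2, then exposed to library compounds with dopamine controls for 90 minutes at 37 degrees C before luminescent detection.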
# D1 ag: activates the human D1 dopamine receptor | activation, % at 2 µM | hit rate 1% among 360,000 | P21728 | HEK293 T-REx D1 cells, calcium flux, agonist mode; in the data active = activation above about 30%; note: 0% is about no effect
#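 Tetracycline-induced HEK293 TREx D1 cells, force-coupled to calcium signalling, were dye-loaded with a no-wash calcium kit. Compound was pin-added after a 10 s baseline. Fluorescence was read kinetically at 1 cycle/s for 180 s, with calcium rises flagged as agonism.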
# D1 PAM: enhances dopamine response at the human D1 receptor. P21728. HEK293 TREx D1 cells, calcium flux, dopamine EC20 potentiation. potentiation, % at 10 µM. hit rate 0.036% among 360,000; in the data active = potentiation above about 30%; note: 0% is about no effect
# ERG Ets-DNA blk: ERG Ets/DNA interaction inhibition. P11308. fluorescence polarization, His-ERG Ets domain / labelled DNA. Potency, µM (doses to about 76.9 µM), for the others: at the top dose FP activity, negative = inhibition, actives largely listed as inhibitors. hit rate 0.028% among 370,000. AID 624246; active = well fitted inhibition curve with a large enough effect in the polarisation, with a control signal flat; inconclusive = small, poorly fitted or top-dose-only effect, or effect the other way, or a change in a side signal; inactive = no such curve, though single readings can be large or run the other way; the % refers to the polarisation;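 note: polarization taken with two DNA probes labelled with fluorescein and Texas red; potency is the fitted concentration of half-maximal effect; % of control where 0% means no effect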
#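 His-tagged ERG Ets domain (1 uM in the protein solution; 300mM KCl, 50mM Tris-HCl, 1mM EDTA, 1mM DTT, pH 7.5) received compound, then a probe mix of 5 nM fluorescein-DNA and 100nM Texas-615-DNA. Fluorescence polarization was read for both dyes.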
# D3 ag: activates the human D3 dopamine receptor. P35462. D3R DiscoveRx beta-arrestin cells, luminescence, 90 min. max activation, %. hit rate 0.58% among 410,000. AID 652048; in the data active = max activation above about 30%; note: 0% is about no effect
#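 Agonist-mode cell screen: cells plated at 1500/well and incubated overnight at 37 °C, then exposed to library compounds for 90 min at 37 °C. Detection reagent was added for 30–60 min at room temperature, and luminescence was read.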
# An asterisk follows results filed as active; ? = inconclusive; . = no result given; ! = a repeat was not active. A selection: hits, their analogues and other compounds. The true share with any hit is near 6.1%.
SMILES,D1 antag,DRD3 antagonist,D1 ag,D1 PAM,ERG Ets-DNA blk,D3 ag
O=C(O)c1c(-c2ccccc2)oc2ccc(OCc3c(F)cccc3Cl)cc12,0,.,36*,1,7%,1
O=c1oc2ccccc2cc1-c1nc2c(s1)CCc1ccccc1-2,3,11,21,-8,0%,1
CCN1C(=O)C(Cc2nc3ccccc3c(=O)n2-c2ccccc2)c2ccccc21 (stereo not given),-54*,10,2,-1,-15%,4
CCOC(=O)/C(=C\c1ccc(OC)c(OC)c1)C(=O)c1cccnc1,-12,-50*,0,-4,-1%,-18
O=C(Nc1ccccc1)C1=C(c2ccccc2)S(=O)(=O)CCS1(=O)=O,15,-105*,3,2,-5%,-22
O=C(CN1C(=O)c2cccc([N+](=O)[O-])c2C1=O)NNC(=O)c1ccc(F)cc1,.,23,.,.,20%,5
Cc1oc(-c2ccc(Cl)cc2)nc1CN1CCC(C(=O)N2CCN(Cc3ccccc3)CC2)CC1,-68*,-77*,33*,.,15%,-6
Cc1cc(Cl)ccc1NC(=O)Cn1nc(C)c2c(C)n(-c3ccccc3)nc2c1=O,-7,.,1,-1,9%,-5
O=S(=O)(Nc1cccnc1)c1cccnc1,.,-16,.,.,9%,-8
Cc1cc(C)c(NC(=O)CSc2nnc(CNC(=O)c3c(F)cccc3Cl)o2)c(C)c1,-13,3,2,-7,0%,5
O=[N+]([O-])c1cc(C(F)(F)F)ccc1Oc1cccnc1[N+](=O)[O-],-81*,10,0,-9,1%,-2
COc1cc([N+](=O)[O-])cc(/C=N/NC(=O)Cn2nc(C)cc2C)c1O,-12,-60*,1,-13,22%,-25
O=C(NCCN1CCN(c2ccccc2)CC1)C1CCN(S(=O)(=O)N2CCOCC2)CC1,-11,-4,2,4,-4%,63*
COCCn1c(=NC(=O)CSCC(=O)N2CCOCC2)sc2ccccc21,-46*,-4,0,-5,-11%,2
O=C1c2ccccc2-c2onc3c(Oc4ccccc4)cc(O)c1c23,-6,.,6,3,.,.
O=C(NC(=S)Nc1ccc(CN2CCOCC2)cc1)c1ccccc1[N+](=O)[O-],10,-107*,3,-2,7%,-11
CCN1CCN(Cc2ccccc2NC(=O)Nc2ccc(C)cc2)CC1,3,-30,2,4,-16%,-17
Cc1nc(N2CCN(Cc3ccccc3)CC2)nc2c1CCC2,11,-67*,-4,-2,1%,-17
Oc1ccc2ccccc2c1CN1CCN(C/C=C/c2ccccc2)CC1,7,-56*,5,-5,-8%,-26
CCOC(=O)CSc1nc2c(cnn2-c2ccc(F)cc2)c(=O)[nH]1,7,0,3,5,-4%,11
Cc1cc2c(cc1C)N(Cc1ccc(Cl)cc1)C1=NCCCN12,.,-1,.,.,-7%,-30
COc1ccc(/C=c2\s/c(=C/C(=O)c3ccc(C)cc3)[nH]c2=O)c(OC)c1,-3,10,136*,-6,-6%,-3
CCOC(=O)c1ccc(NC(=O)c2cnc3c(-c4ccc(F)cc4)c(C)nn3c2C)cc1,-40*,.,4,-5,-1%,-4
COc1cc(C(=O)Nc2ccccc2SCc2cc(=O)n3nc(C)sc3n2)cc(OC)c1OC,-50*,1,4,-5,10%,0
O=C(NCCC1=CCCCC1)c1cccc(S(=O)(=O)N2CCCCC2)c1,-39*,4,6,-8,-4%,2
O=C(c1c(F)c(F)c(F)c(F)c1F)N1CCN(Cc2ccc3c(c2)OCO3)CC1,.,-12,.,.,11%,-7
NNc1nc(-c2ccccc2)cc(-c2ccccc2)n1,1,1,5,-4,0%,-6
Cc1csc(NC(=O)CSc2nnc(-c3ccoc3C)o2)n1,-6,9,9,-5,-4%,-1
COc1ccccc1CN1CCN(C(=O)c2ccco2)CC1,-2,19,8,-5,4%,32*
Cc1ccc(SC[C@H](c2ccccc2)N2CCN(CC(C)C)CCC2=O)cc1,2,-89*,8,-6,15%,-68
